{"source": "PubChem BioAssay (NCI)", "note": "About 79,000 compounds went through this panel and 15% of them were active in at least one assay; those are over-represented in the sample as a whole. A number with no mark means an inactive call. Calls of active or inactive are those of the source. No stated cut-off is given here; in the data, active means growth inhibition above about 70%; inactive means the rest.", "data": [{"assay": "NCI Yeast Anticancer Drug Screen. Data for the rad50 strain (AID 155);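 further: 0% = growth of vehicle-only cultures of the same strain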", "conditions": "S. cerevisiae rad50 strain growth inhibition; at 50.0 µM; hits give high values", "summary_of_the_method": "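Yeast carrying a defined DNA repair defect were exposed to test compounds, and growth was compared with vehicle-treated controls to give percent inhibition.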", "values": [{"smiles": "COc1ccc(N=Cc2cc(Br)cc(Br)c2O)cc1.COc1ccc(N=Cc2cc(Br)cc(Br)c2O)cc1.[Co]", "growth inhibition": "74% (active)"}, {"smiles": "O=C(/C=C/C(=O)N1CCCC1)N1CCCC1", "growth inhibition": "1.15%"}, {"smiles": "O=S(c1ccccc1)c1c(Cl)c(Cl)nc(Cl)c1Cl", "note": "(centres undefined)", "growth inhibition": "99.2% (active)"}, {"smiles": "CSc1nc(N)c2cnn(C3OC(CO)C(O)C3O)c2n1", "note": "(centres undefined)", "growth inhibition": "9.55%"}, {"smiles": "COc1cccc(C=O)c1O", "growth inhibition": "74.6% (active)"}, {"smiles": "Cn1c(=O)c2c(ncn2CCCCOc2ccc3c(c2)[n+]([O-])nc(N)[n+]3[O-])n(C)c1=O", "growth inhibition": "44%"}, {"smiles": "Cn1ncc2c(Nc3cccc(Cl)c3)nc(Nc3cccc(Cl)c3)nc21", "growth inhibition": "96% (active)"}, {"smiles": "Cc1cc(C)n2nc(N)c(C#N)c2c1C#N", "growth inhibition": "17.2%"}, {"smiles": "COc1ccc(C2c3cc4c(cc3OC(O)C2C)OCO4)cc1", "note": "(centres undefined)", "growth inhibition": "96.8% (active)"}, {"smiles": "Nc1ccccc1[S][Sn]([c]1ccccc1)([c]1ccccc1)[c]1ccccc1", "growth inhibition": "98.5% (active)"}, {"smiles": "Cn1c(Sc2ccc(-c3cccnc3)n2C)ccc1-c1cccnc1", "growth inhibition": "97.8% (active)"}, {"smiles": "Nc1nnc(-c2cc(=O)c3cc(Cl)ccc3o2)s1", "growth inhibition": "60%"}, {"smiles": "COc1ccc(CNc2nc3cc(C(F)(F)F)ccc3nc2C)cc1OC", "growth inhibition": "87.8% (active)"}, {"smiles": "CC(=O)OCC1CC2OC2CC1C", "note": "(centres undefined)", "growth inhibition": "70.1% (active)"}, {"smiles": "CCCCN(CCCC)CC(O)c1cc(-c2ccc(Cl)cc2)nc2cc(C)ccc12", "note": "(centres undefined)", "growth inhibition": "99.2% (active)"}, {"smiles": "NC(=S)n1nc(-c2ccccc2)c(N=Nc2ccccc2Cl)c1-c1ccccc1", "growth inhibition": "94.8% (active)"}, {"smiles": "CCCCCCCCCCCCN(CCO)CCO", "growth inhibition": "74.9% (active)"}, {"smiles": "CC(C)CCSc1ncnc2nc[nH]c12", "growth inhibition": "48.1%"}, {"smiles": "O=C(c1ccccc1)c1cccc2ccccc12", "growth inhibition": "56.2%"}, {"smiles": "O=C1C(c2c[nH]c3ccccc23)=Nc2ccc(Br)cc21", "growth inhibition": "86.8% (active)"}, {"smiles": "COc1cccc(CCCNC(=O)Cc2ccccc2CO)c1", "growth inhibition": "34.2%"}, {"smiles": "C/C(=N\\NC(=S)N1CCN(C2CCCCC2)CC1)c1ccccn1", "growth inhibition": "99% (active)"}, {"smiles": "CN(C)CCOC(=O)C1(CCC2CCCCC2)CCCCC1", "growth inhibition": "96.9% (active)"}, {"smiles": "O=c1c(Cl)cc2nc3ccccc3sc-2c1Cl", "growth inhibition": "84% (active)"}, {"smiles": "COc1ccc2nc(NC(=O)Nc3c(Cl)cccc3Cl)sc2c1", "growth inhibition": "98.4% (active)"}, {"smiles": "Cc1c[nH]c2nc(C)n(-c3ccccc3)c(=N)c12", "growth inhibition": "6.1%"}, {"smiles": "O=C(C1=NNC(c2ccccc2)C1C(=O)c1ccccc1)c1ccccc1", "note": "(centres undefined)", "growth inhibition": "74.8% (active)"}, {"smiles": "CCOC(=O)N1CCN(C=S)CC1", "growth inhibition": "31.1%"}, {"smiles": "COC(=O)N(C[C@@H]1C=CCCC1)c1ccccc1I", "growth inhibition": "88.3% (active)"}, {"smiles": "N=c1ccc2c(c1)[nH]c1c3ccccc3[nH]c3cccc2c31", "growth inhibition": "81.8% (active)"}, {"smiles": "CC1(C)[C@H]2CC[C@]1(C)[C@H](OC(=O)NNC(=O)O[C@@H]1C[C@@H]3CC[C@@]1(C)C3(C)C)C2", "growth inhibition": "11.3%"}, {"smiles": "N#CC1(C#N)C(C#N)(C#N)C12CCCCCC2", "growth inhibition": "98.9% (active)"}, {"smiles": "CCOP(=O)(OCC)OC1c2[nH]ccc2-c2cc(C(=O)OC)[nH]c2C1OC", "note": "(centres undefined)", "growth inhibition": "12.5%"}, {"smiles": "O=[N+]([O-])/C(=C\\c1cccs1)c1ccccc1", "growth inhibition": "99.2% (active)"}, {"smiles": "Cc1ccccc1NC(=O)C(=O)C(C#N)c1c(Cl)cccc1Cl", "note": "(centres undefined)", "growth inhibition": "-15.6%"}, {"smiles": "O=C1c2c(F)c(F)c(F)c(F)c2SC2=NCCN12", "growth inhibition": "78.4% (active)"}, {"smiles": "CCCC(C)OC(=O)Nc1cccc(Cl)c1", "note": "(centres undefined)", "growth inhibition": "98.4% (active)"}, {"smiles": "Nc1nc(SCc2ccccc2)c2ncn(CCCl)c2n1", "growth inhibition": "1.4%"}, {"smiles": "CCCCOC(=O)c1nc(N(CC2CCCCC2)C(=O)NC)sc1NC(=O)NC", "growth inhibition": "10.5%"}]}]}
